According to PubChem BioAssay (NCATS):
Records with an inconclusive call do not appear. The source made the active and inactive calls. The call rests on the fitted dose curve; in most records, active means well fitted curve in the direction sought with a large enough effect; inconclusive means small, poorly fitted or top-dose-only effect, or another doubt; inactive means no such curve, though single readings can be large; an effect the other way counts as inactive or inconclusive. Numbered stars: 1 amine (or outer) side, 2 acyl side, 3 side chain; on linkers, the order of the positions; unused ones are H or OH. Bridge positions count the residues as written; N and C are the ends. Square brackets hold non-standard residues; d marks the D form. Peptide text beside a SMILES is read from it. I, II: the chains in the order shown. Actinocin(9to1) = Cc1c2oc3c(C)ccc(C(=O)[*:1])c3nc-2c(C(=O)[*:2])c(N)c1=O; NMeV = CN[C@H](C(=O)O)C(C)C; Sar = CNCC(=O)O

What was measured:
[1] = Cell Viability - LYMP1-003 - Assay at 40 hr (AID 964); conditions: LYMP1-003 lymphoblastoid viability; series mostly up to 92.2 µM; further: nearly all actives have a fitted effect of over 60% in size
In short: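 Viability is taken as cellular ATP, read by CellTiter-Glo luminescence after 40 h of compound exposure at 37 C. Cells: human lymphoblastoid line LYMP1-003 at 2500/well; AC50 values derived by Hill-equation fitting of concentration-response data.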

[2] = Cell Viability - LYMP2-004 (AID 966); conditions: LYMP2-004 lymphoblastoid cell viability, qHTS; series mostly up to 92.2 µM; further: nearly all actives have a fitted effect of over 65% in size
In short: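 AC50 values come from Hill modelling of concentration-dependent loss of intracellular ATP, measured by CellTiter-Glo luminescence. Human LYMP2-004 lymphoblastoid cells (2500/well) were exposed to compound for 24 h at 37 C.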

[3] = Cell Viability - LYMP2-005 (AID 967); conditions: LYMP2-005 lymphoblastoid cell viability; series mostly up to 92.2 µM
In short: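 Steps: seed 2500 LYMP2-005 cells/well, incubate 5 h at 37 C, add compound, incubate 24 h at 37 C, add CellTiter-Glo, wait 30 min at RT, read luminescence. Concentration-response data fitted to Hill equation for AC50.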

[4] = Cell Viability - LYMP2-009 (AID 968); conditions: LYMP2-009 lymphoblastoid cell viability; series mostly up to 92.2 µM; further: nearly all actives have a fitted effect of over 55% in size
[5] = Cell Viability - LYMP2-011 (AID 969); conditions: LYMP2-011 lymphoblastoid cells viability; series mostly up to 92.2 µM; further: nearly all actives have a fitted effect of over 60% in size
In short: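 Cytotoxicity qHTS with ATP content as read-out: lymphoblastoid cells (2500/well) exposed to compound for 24 h at 37 C, then luciferase luminescence measured. Concentration-response data fitted with the standard Hill equation to give AC50.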

[6] = Cell Viability - LYMP2-013 (AID 970); conditions: LYMP2-013 lymphoblastoid cells viability; series mostly up to 92.2 µM; further: nearly all actives have a fitted effect of over 55% in size
In short: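 qHTS cytotoxicity: ATP-dependent luminescence (CellTiter-Glo, 30 min room temperature) read after 24 h compound exposure at 37 C of 2500 LYMP2-013 lymphoblastoid cells per well. Concentration-response fitted with Hill equation to give AC50.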

[7] = Cell Viability - LYMP2-015 (AID 971); conditions: LYMP2-015 lymphoblastoid cell viability; series mostly up to 92.2 µM; further: nearly all actives have a fitted effect of over 55% in size
In short: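 Cytotoxicity readout: decrease in intracellular ATP (CellTiter-Glo luminescence) in 2500 LYMP2-015 lymphoblastoid cells/well after 24 h compound exposure at 37 C. Concentration-response data fitted with the standard Hill equation to give AC50.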

[8] = Cell Viability - LYMP2-017 (AID 972); conditions: LYMP2-017 lymphoblastoid cell viability; series mostly up to 92.2 µM; further: nearly all actives have a fitted effect of over 55% in size
In short: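 CellTiter-Glo luminescence (cellular ATP, 30 min RT) measured cytotoxicity after 24 hr compound treatment at 37 C. Cells were a human lymphoblastoid line, LYMP2-017, plated at 2500/well and incubated 5 hr first; concentration-response fitted with Hill equation for AC50.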

[9] = Cell Viability - LYMP2-019 (AID 973); conditions: LYMP2-019 lymphoblastoid cell line viability; series mostly up to 92.2 µM; further: nearly all actives have a fitted effect of over 55% in size
In short: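 AC50 values come from Hill-equation fits of luminescent intracellular ATP (CellTiter-Glo, 30 min, room temperature) following 24 h compound exposure at 37 C. Cells: LYMP2-019 lymphoblastoid line, 2500 per well, in complete culture medium.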

[10] = Cell Viability - LYMP2-023 (AID 975); conditions: LYMP2-023 lymphoblastoid cell viability; series mostly up to 92.2 µM; further: nearly all actives have a fitted effect of over 55% in size
In short: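 Intracellular ATP, read by CellTiter-Glo luminescence, reports viability after 24 hr compound exposure at 37 C. 2500 lymphoblastoid cells/well (LYMP2-023) seeded 5 hr beforehand; Hill fits give AC50; positive control tetraoctylammonium bromide.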

[11] = Cell Viability - LYMP2-025 (AID 976); conditions: LYMP2-025 lymphoblastoid cell viability; series mostly up to 92.2 µM
In short: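 Cytotoxicity read as loss of intracellular ATP (luciferase luminescence) after 24 h compound treatment at 37 C. Uses LYMP2-025 lymphoblastoid cells in 1536-well format; Hill-equation modelling gives AC50; tetraoctylammonium bromide as positive control.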

[12] = Cell Viability - LYMP2-002 (AID 977); conditions: LYMP2-002 lymphoblastoid cell viability, qHTS; series mostly up to 92.2 µM
In short: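 Human lymphoblastoid cells (2500/well) in complete medium were preincubated 5 hr at 37 C, then exposed to compounds for 24 hr at 37 C. Intracellular ATP was read by CellTiter-Glo luminescence; AC50 came from Hill-equation concentration-response fits.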

[13] = Cell Viability - LYMP2-006 (AID 978); conditions: LYMP2-006 lymphoblastoid cell viability, qHTS; series mostly up to 92.2 µM; further: nearly all actives have a fitted effect of over 60% in size
In short: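 qHTS, 1536-well; 2500 cells/well, 5 hr 37 C; cpd 24 hr 37 C; CellTiter-Glo 30 min RT; luminescence. Tetraoctylammonium bromide pos. ctrl. AC50 via Hill eqn.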

[14] = Cell Viability - LYMP2-007 (AID 979); conditions: LYMP2-007 lymphoblastoid cell viability; series mostly up to 92.2 µM;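 further: cells exposed to compound for 24 h before reading; nearly all actives have a fitted effect of over 60% in size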
In short: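 AC50 values come from Hill-equation fits of luminescent intracellular ATP (CellTiter-Glo, 30 min, room temperature) following 24 h compound exposure at 37 C. Cells: LYMP2-007 lymphoblastoid line, 2500 per well, in complete culture medium.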

[15] = Cell Viability - LYMP2-008 (AID 980); conditions: LYMP2-008 lymphoblastoid cell viability, qHTS; series mostly up to 92.2 µM; further: nearly all actives have a fitted effect of over 60% in size
In short: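 Cytotoxicity determined from ATP-dependent luciferase luminescence (CellTiter-Glo) following 24 h compound exposure of human lymphoblastoid LYMP2-008 cells at 37 C. Concentration-response data fitted to the Hill equation to give AC50.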

[16] = Cell Viability - LYMP2-010 (AID 981); conditions: LYMP2-010 lymphoblastoid cell viability, qHTS; series mostly up to 92.2 µM; further: nearly all actives have a fitted effect of over 55% in size
In short: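 CellTiter-Glo ATP luminescence measured cytotoxicity after 24 h compound exposure at 37 C. LYMP2-010 cells were seeded at 2500/well, with tetraoctylammonium bromide as control; concentration-response curves gave AC50 values by the Hill equation.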

[17] = Cell Viability - LYMP2-012 (AID 982); conditions: LYMP2-012 lymphoblastoid cell viability qHTS; series mostly up to 92.2 µM
[18] = Cell Viability - LYMP2-014 (AID 983); conditions: LYMP2-014 lymphoblastoid cells, viability qHTS; series mostly up to 92.2 µM; further: nearly all actives have a fitted effect of over 50% in size
In short: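 Intracellular ATP loss, read by luciferase luminescence, measures acute cytotoxicity after 24 h compound exposure of lymphoblastoid LYMP2-014 cells (2500/well, 37 C). Concentration-response data fitted to the Hill equation for AC50.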

[19] = Cell Viability - LYMP2-016 (AID 984); conditions: LYMP2-016 lymphoblastoid cell viability, qHTS; series mostly up to 92.2 µM; further: nearly all actives have a fitted effect of over 55% in size
In short: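 qHTS, 1536-well: 2500 LYMP2-016 cells/well, 5 hr 37 C, compound added, 24 hr 37 C, CellTiter-Glo 30 min RT, luminescence. Tetraoctylammonium bromide positive control. AC50 via Hill fit.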

[20] = Cell Viability - LYMP2-018 (AID 985); conditions: LYMP2-018 lymphoblastoid cells, viability (qHTS); series mostly up to 92.2 µM; further: nearly all actives have a fitted effect of over 50% in size
In short: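 Viability read as CellTiter-Glo luminescence (cellular ATP) after 24 hr compound exposure at 37 C of 2500 LYMP2-018 lymphoblastoid cells/well, pre-plated 5 hr. Hill-equation modelling gave AC50.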

Measured: Potency
Potency means the concentration at half of the fitted maximal effect.

Nc1ccc(C(=O)O)cc1
inactive: all assays above

O=c1ccc2ccccc2o1
inactive: all assays above

Oc1c(I)cc(Cl)c2cccnc12
active: [1] 39.8 µM | [16] 50.1 µM
inactive: [11]

CC/C(=C(/CC)c1ccc(O)cc1)c1ccc(O)cc1
not listed: [1] | [16] | [17]
inactive: all other assays above

CCCCCCc1ccc(O)cc1O
not listed: [1] | [2]
inactive: all other assays above

CC(=O)Oc1ccc(C(c2ccc(OC(C)=O)cc2)c2ccccn2)cc1
inactive: all assays above

CC(O)C(=O)O (stereo not drawn)
inactive: all assays above

Oc1ccc(O)cc1
active: [1] 12.6 µM | [2] 39.8 µM | [3] 39.8 µM | [4] 50.1 µM | [5] 39.8 µM | [7] 50.1 µM | [8] 39.8 µM | [15] 50.1 µM | [16] 39.8 µM | [17] 50.1 µM
inactive: [10] | [11] | [18] | [19]

COC1=CC(=O)C[C@@H](C)[C@]12Oc1c(Cl)c(OC)cc(OC)c1C2=O
not listed: [1]
inactive: all other assays above

CC(C)(C)CC(C)(C)c1ccc(OCCOCC[N+](C)(C)Cc2ccccc2)cc1
active: [1] 31.6 µM | [2] 39.8 µM | [4] 31.6 µM | [5] 31.6 µM | [6] 25.1 µM | [7] 25.1 µM | [8] 31.6 µM | [9] 39.8 µM | [10] 39.8 µM | [11] 39.8 µM | [12] 25.1 µM | [13] 25.1 µM | [14] 25.1 µM | [15] 31.6 µM | [16] 31.6 µM | [17] 20 µM | [18] 31.6 µM | [19] 31.6 µM | [20] 25.1 µM

NC(=NCCCCCCN=C(N)/N=C(\N)Nc1ccc(Cl)cc1)/N=C(\N)Nc1ccc(Cl)cc1
active: [1] 31.6 µM | [4] 50.1 µM | [5] 39.8 µM | [6] 39.8 µM | [7] 39.8 µM | [8] 39.8 µM | [10] 50.1 µM | [13] 39.8 µM | [14] 39.8 µM | [15] 39.8 µM | [16] 39.8 µM | [17] 39.8 µM | [18] 39.8 µM | [19] 50.1 µM | [20] 39.8 µM

C=CCc1ccc(O)c(OC)c1
inactive: all assays above

COc1cccc2c1C(=O)c1c(O)c3c(c(O)c1C2=O)C[C@@](O)(C(C)=O)C[C@@H]3O[C@H]1C[C@H](N)[C@H](O)[C@H](C)O1
active: [1] 0.398 µM | [3] 0.158 µM | [4] 0.251 µM | [6] 2 µM | [8] 0.631 µM | [9] 3.98 µM | [16] 0.199 µM | [17] 0.158 µM | [20] 0.158 µM

Oc1c(Cl)cc(Cl)cc1Sc1cc(Cl)cc(Cl)c1O
active: [1] 39.8 µM | [4] 50.1 µM | [6] 50.1 µM | [15] 31.6 µM | [16] 50.1 µM | [19] 39.8 µM
inactive: [3]

COc1cccc2c1C(=O)c1c(O)c3c(c(O)c1C2=O)C[C@@](O)(C(=O)CO)C[C@@H]3O[C@H]1C[C@H](N)[C@H](O)[C@H](C)O1
active: [1] 0.398 µM | [2] 0.501 µM | [3] 0.398 µM | [4] 0.251 µM | [5] 0.251 µM | [6] 1 µM | [7] 0.158 µM | [8] 0.631 µM | [9] 0.631 µM | [10] 0.398 µM | [11] 0.501 µM | [12] 0.251 µM | [14] 1 µM | [16] 0.251 µM | [17] 0.199 µM | [18] 0.316 µM | [19] 0.251 µM | [20] 0.158 µM

O=C(O)CCCCC(=O)O
inactive: all assays above

C=C(CC)C(=O)c1ccc(OCC(=O)O)c(Cl)c1Cl
active: [4] 50.1 µM | [5] 50.1 µM | [6] 50.1 µM | [7] 50.1 µM | [8] 50.1 µM | [9] 39.8 µM | [16] 39.8 µM | [17] 39.8 µM | [19] 39.8 µM | [20] 39.8 µM

C[C@]12CC[C@@H]3c4ccc(O)cc4CC[C@H]3[C@@H]1CC[C@@H]2O
not listed: [12] | [20]
inactive: all other assays above

CC(=O)O[C@]1(C(C)=O)CC[C@H]2[C@@H]3C[C@H](C)C4=CC(=O)CC[C@]4(C)[C@H]3CC[C@@]21C
active: [2] 31.6 µM | [4] 39.8 µM | [5] 39.8 µM | [6] 31.6 µM | [7] 39.8 µM | [8] 31.6 µM | [13] 39.8 µM | [14] 39.8 µM | [15] 39.8 µM | [16] 31.6 µM | [17] 31.6 µM | [19] 39.8 µM | [20] 39.8 µM
inactive: [1]

CN(C)/N=N/c1nc[nH]c1C(N)=O
inactive: all assays above

Cc1c2oc3c(C)ccc(C(=O)N[C@@H]4C(=O)N[C@H](C(C)C)C(=O)N5CCC[C@H]5C(=O)N(C)CC(=O)N(C)[C@@H](C(C)C)C(=O)O[C@@H]4C)c3nc-2c(C(=O)N[C@@H]2C(=O)N[C@H](C(C)C)C(=O)N3CCC[C@H]3C(=O)N(C)CC(=O)N(C)[C@@H](C(C)C)C(=O)O[C@@H]2C)c(N)c1=O (I: T[dV]P[Sar][NMeV] / II: T[dV]P[Sar][NMeV]; ester I:1-I:C, II:1-II:C; linker I:N-II:N via Actinocin(9to1))
active: [1] 0.005 µM | [8] 0.01 µM

O=C1OC(c2ccc(O)cc2)(c2ccc(O)cc2)c2ccccc21
inactive: all assays above
